Compound activity: PubChem, The Scripps Research Institute Molecular Screening Center
CHO-K1 Ca ag: nonselective activator or artifact in parental CHO-K1 cells. Fluo-8 calcium fluorescence; scaled to maximal ATP response, vehicle zero. activation, % at 3 µM. hit rate 0.48% among 360,000; in the data active means activation above about 15%;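 further: untransfected CHO-K1 host cells lacking M1 receptor as counterscreen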
CHO-K1 Ca PAM: counter-screen for M1 PAMs: effect in parental CHO-K1 cells. activation, % at 3 µM. AID 602247. ATP EC20, Fluo-8 calcium fluorescence; 0% at ATP EC20, 100% at ATP max. hit rate 0.02% among 360,000;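 active means activation above the run cutoff, the mean activation of all test compounds plus 3 SD, cut at about 40% in these data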;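 further: peak over basal fluorescence ratio in a 140 s read after ATP addition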
CHO-K1 Ca antag: M1 antagonist counterscreen hit in parental CHO-K1 cells; ATP-induced calcium, Fluo-8 fluorescence; AID 602250; inhibition, % at 3 µM; hit rate 0.6% among 360,000;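 active means inhibition above a per-plate cutoff, the plate's mean sample inhibition plus 3 SD, cut at about 24% in these data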;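 further: 0% = DMSO plus EC80 ATP and 100% = DMSO alone without ATP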
M1 antag: blocks human M1 muscarinic receptor | hit rate 1.3% among 360,000 | inhibition, % at 3 µM | P11229 | CHO-K1 hM1, Fluo-8 calcium fluorescence, ACh EC80 antagonist;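 active means percent inhibition above its own plate's cutoff, namely the mean of that plate's compound wells plus 3 SD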;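 further: peak over basal fluorescence ratio during 140 s after agonist addition; 0% = ACh EC80 plus DMSO and 100% = DMSO alone without agonist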
Target sequence (P11229 whole entry, looked up): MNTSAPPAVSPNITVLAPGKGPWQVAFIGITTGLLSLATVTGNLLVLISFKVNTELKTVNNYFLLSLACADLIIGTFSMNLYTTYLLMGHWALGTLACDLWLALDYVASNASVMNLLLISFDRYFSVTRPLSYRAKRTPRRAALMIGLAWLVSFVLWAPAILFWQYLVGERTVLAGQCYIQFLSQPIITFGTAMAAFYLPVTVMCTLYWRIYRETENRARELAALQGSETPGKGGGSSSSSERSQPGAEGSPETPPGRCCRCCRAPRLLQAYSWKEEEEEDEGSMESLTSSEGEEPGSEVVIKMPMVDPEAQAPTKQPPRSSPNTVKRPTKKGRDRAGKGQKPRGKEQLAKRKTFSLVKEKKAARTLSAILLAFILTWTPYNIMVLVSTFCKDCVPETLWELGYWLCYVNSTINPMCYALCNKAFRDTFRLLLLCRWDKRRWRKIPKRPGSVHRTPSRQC
M1 PAM: human CHRM1 positive allosteric modulation. P11229. activation, % at 3 µM. hit rate 0.088% among 360,000. CHO-K1 hM1, Fluo-8 calcium fluorescence, ACh EC20; 0% = ACh EC20, 100% = maximal ACh; in the data active means activation above about 19%, passing the limit was not always enough
CHRM1 agonist: activates human CHRM1 receptor; P11229; CHO-K1 hM1, Fluo-8 calcium fluorescence, agonist mode; 0% DMSO, 100% acetylcholine EC100; activation, % at 3 µM; hit rate 0.33% among 360,000; AID 588814;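 active means activation above the run's mean compound activation plus 3 SD, cut at about 16% in these data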;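 further: peak over basal fluorescence ratio within a 140 s kinetic read after compound addition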
An asterisk follows results filed as active. Most compounds without a hit are left out; they make up all but 2.4% or so of the library.

SMILES	CHO-K1 Ca ag	CHO-K1 Ca PAM	CHO-K1 Ca antag	M1 antag	M1 PAM	CHRM1 agonist
O=C(CSc1cc(Cl)ccc1Cl)NC1CC1	-0.8	-19.5	9.8	-2.4	2.7	-5.3
CC(=O)Oc1ccc(C(=O)Cc2ccccn2)c(O)c1	-0.6	-10.6	24.2*	13.6	-2.8	-1.8
CCC(=O)N1CCc2cc(S(=O)(=O)N3CCc4ccccc43)ccc21	1.0	17.0	-8.5	6.6	-18.2	-5.9
CC1CCCC(C)N1C(=O)COC(=O)CNC(=O)c1sc2ccccc2c1Cl (stereo unspecified)	19.2*	-16.5	17.8	-5.8	4.0	-1.9
O=C(c1cccs1)N1CCN(Cc2ccncc2)CC1	0.5	8.9	-7.6	-1.3	1.7	-5.0
O=C(CS(=O)CC(=O)N(CC(=O)NC1CCCC1)C1CCCC1)Nc1ccc(F)cc1 (stereo unspecified)	2.5	-4.8	5.3	12.1	27.8*	-4.3
CCC1(c2ccccc2)NC(=O)N(CC(=O)Nc2ccccc2C(=O)NC2CC2)C1=O (stereo unspecified)	1.7	26.2	-16.1	-11.1	10.4	0.1
NC(=O)c1ccc(NC(=O)COc2coc(CN3CCc4ccccc4C3)cc2=O)cc1	16.0*	1.8	6.9	-9.6	8.3	-1.4
COc1ccc(CCNC(=O)Nc2cccc([N+](=O)[O-])c2)cc1OC	4.9	18.4	-12.2	5.1	-0.6	-2.2
CCCc1cnc(Nc2nc(C(N)Cc3ccc(C(F)(F)F)cc3)cs2)nc1 (stereo unspecified)	9.6	18.5	11.7	14.0	4.2	18.3*
O=C(O)C1CCC(CNCc2ccccc2Cl)CC1 (stereo unspecified)	0.2	5.9	-4.0	2.6	-4.6	-10.4
Cc1ccc(S(=O)(=O)Nc2ccc(Nc3ccccc3)cc2)cc1	0.5	-7.9	7.8	-5.9	4.4	-1.1
CC(Sc1ncn[nH]1)C(=O)c1c(N)n(C)c(=O)n(C)c1=O (stereo unspecified)	-0.3	-2.1	4.6	6.3	9.6	8.4
CCOC(=O)c1ccc(NC(=O)C2CCN(S(=O)(=O)c3ccccc3)CC2)cc1	0.5	17.2	0.5	-20.4	11.4	3.4
CC(=O)Nc1cn(-c2ccccc2)nc1-c1ccccc1	0.5	5.1	-7.4	-6.3	9.1	-4.5
COc1ccc(C(=O)NCC(c2cccs2)N2CCc3ccccc32)cc1OC (stereo unspecified)	8.0	-21.0	23.9*	-2.2	5.6	-1.1
CN1CCN(C(=O)c2cc3c(c(-c4cccc(C#CC(C)(C)O)c4)n2)[C@@H](CCO)N(S(=O)C(C)(C)C)C3)CC1 (stereo partly specified)	0.6	9.7	-14.1	-6.0	-2.2	-3.3
CCCCn1c(-c2ccc([N+](=O)[O-])cc2)n[nH]c1=S	0.2	18.7	8.4	97.6*	-21.9	-5.9
Cc1c(C(c2cc3c(cc2Br)OCO3)c2c(C)n(C)n(-c3ccccc3)c2=O)c(=O)n(-c2ccccc2)n1C	-0.2	6.6	-10.8	39.3*	-20.7	-7.6
Cc1occc1-c1nnc(SCC(=O)Nc2nc(C(C)(C)C)cs2)o1	10.8	-10.2	29.5*	50.8*	-24.0	-0.6
O=C(O)C1=CCCNC1	1.0	36.4	-10.5	-15.9	4.7	-1.5
CCOC(=O)C1(CCCc2ccccc2)CCN(C(=O)CCC2=NNC(=O)CC2)CC1	25.3*	2.7	17.1	5.7	-4.8	-6.5
CCC/C(O)=C1\C(=O)CC(c2ccccc2)CC1=NCCc1c(C)[nH]c2ccc(C)cc12 (stereo unspecified)	0.7	8.6	-0.9	1.2	-3.9	-6.1
CCOC(=O)c1c(C)[nH]c(C(=O)OCC(=O)Nc2cc(Cl)ccc2OC)c1C	-0.1	16.6	-15.2	-3.0	4.8	-2.8
Cc1cc(C)n(-c2ncnc3ccccc23)n1	0.2	8.8	-16.0	-6.3	8.7	-1.8
SMILES	CHO-K1 Ca ag	CHO-K1 Ca PAM	CHO-K1 Ca antag	M1 antag	M1 PAM	CHRM1 agonist
Cc1cc(C)cc(OCC(=O)OCC(=O)NCc2cccs2)c1	0.1	-11.2	30.9*	10.2	3.6	-4.3
COc1cccc(CNCc2ccc(OC)c3ccccc23)c1OC	22.5*	-1.2	12.1	22.5	-9.1	-0.5
COc1ccc(S(=O)(=O)N2CCCCC2)cc1NC(=O)CN(C)C1CCCCC1	3.2	19.5	-13.3	-16.4	7.6	-7.0
Cn1c(CCN2CCCC2)nc2cc(NS(=O)(=O)c3ccc(Cl)cc3)ccc21	8.8	11.2	-1.3	27.0	-11.8	-1.2
O=C1CC(=C(c2ccccc2)c2ccccc2)C(=O)N1CCCCN1CCN(c2cccc(Cl)c2)CC1	-0.3	10.9	-1.8	39.0*	-7.9	6.8
CCc1cc(C(=O)Cc2ccccn2)c(O)cc1O	6.1	5.8	-5.4	-14.4	20.1	0.3
FC(F)(F)c1cnc(NNC(=S)Nc2ccccc2Cl)c(Cl)c1	15.9*	11.5	7.7	13.4	-2.4	4.1
COc1ccccc1/C=C/C=NC1C(=O)N(c2ccccc2)[N+](C)=C1C (stereo unspecified)	1.2	2.4	-1.8	5.3	-4.2	-6.4
O=C1OCc2ccc(NC(=O)C3CCCCC3)cc21	0.0	2.9	-14.1	-26.4	5.2	2.5
COc1ccc(CCNS(=O)(=O)c2ccc3c(c2)CCN3C(=O)CCC(=O)O)cc1OC	18.6*	11.7	4.7	-1.6	6.8	-5.1
COc1cc(S(=O)(=O)Nc2cccnc2)ccc1Cl	1.1	0.8	8.2	1.0	-1.2	-2.6
Cn1c(CCN2CCN(c3ccccn3)CC2)nc2cc(NS(=O)(=O)c3ccccc3)ccc21	9.1	0.8	-2.3	69.3*	-22.9	0.2
CCCCNc1c(-c2ccc(OC)c(Sc3ccc(OC)cc3)c2)nc2ccccn12	6.7	2.4	-8.4	50.2*	-20.4	-4.1
C=CCN(CC=C)C(=O)C1c2ccccc2Oc2ccccc21	-0.5	19.2	-13.5	12.9	-10.1	-7.3
CCOC(=O)C(Cc1ccccc1)NC(=O)CCc1c(C)nc2ncnn2c1C (stereo unspecified)	1.0	17.3	-6.3	-5.6	5.6	-2.6
C=CC[C@@H](CC(=O)N(CCO)Cc1ccccc1)C(=O)NC[C@H](OC(=O)[C@@H](CC=C)Cc1ccc(F)cc1)c1ccccc1	6.3	-11.8	-11.4	33.5*	-17.0	-1.0
Cc1cccc(OCC(=O)NCc2ccc(F)cc2)c1	-0.3	-22.1	24.2*	-3.5	6.0	-5.7
